According to PubChem BioAssay (Tox21):
Where “and” joins values, the source holds several entries; their conditions need not be identical. Identical values can stand only once. Results filed as inconclusive are left out. Calls of active or inactive are those of the source. Unless noted, the call rests on the fitted dose curve; in most records, active means well fitted curve in the direction sought with a large enough effect in the repeat runs; inconclusive means weak or mixed curves; inactive means no such curve, though single readings can be large; an effect the other way counts as inactive or inconclusive.

Experiments:
[1] = qHTS assay for small molecule agonists of the p53 signaling pathway (AID 651631; calls by dose curve; further: nearly all actives have a fitted effect of over 15% in size; further: potency means the concentration at half of the fitted maximal effect)
In short: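 HCT-116 cells carrying a stable p53 response element–beta-lactamase reporter were plated, rested 5 h at 37 °C, then exposed to compound in DMSO for 16 h at 37 °C; reporter activity was read as FRET substrate fluorescence after 2 h at room temperature.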

[2] = qHTS assay for small molecule disruptors of the mitochondrial membrane potential (AID 720635); further: potency means the concentration at half of the fitted maximal effect
In short: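 HepG2 cells (2,000/well) attached overnight at 37C, then took compound for 1 hr at 37C, 5% CO2. Mito-MPS dye was added for 30 min; fluorescence was read at 490/535 nm (monomers) and 540/590 nm (aggregates).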

[3] = qHTS assay to test for compound auto fluorescence at 535 nm (green) in HepG2 cells (AID 720675)
[4] = qHTS assay to test for compound auto fluorescence at 590 nm (red) in HepG2 cell free culture (AID 720684)
In short: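 Readout: intrinsic compound fluorescence at 590 nm emission after 540 nm excitation, scaled to Rose Bengal sodium. Matrix was cell-free MEM with 10% FBS; DMSO vehicle wells served as control.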

[5] = qHTS assay to test for compound auto fluorescence at 460 nm (blue) in HepG2 cell free culture (AID 720685)
In short: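 Cell-free plates of MEM plus 10% FBS received 23 nL compound or DMSO vehicle; blue-channel (405/460 nm) intensity scored against triamterene as reference fluorophore.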

[6] = qHTS assay to test for compound auto fluorescence at 535 nm (green) in HepG2 cell free culture (AID 720686)
[7] = qHTS assay to test for compound auto fluorescence at 460 nm (blue) in HepG2 cells (AID 720687)
In short: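 Cells (2,000/well in MEM with 10% FBS) attached overnight at 37 C, then were exposed to compound or DMSO for 1 hr at 37 C, 5% CO2. Fluorescence read at Ex/Em 405/460 nm, expressed as triamterene-equivalent signal.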

[8] = molecular target: Glucocorticoid receptor (Homo sapiens) (UniProt P04150); test: qHTS assay to identify small molecule agonists of the glucocorticoid receptor (GR) signaling pathway (AID 720691; active means well fitted activation curve with a large enough effect in the signal ratio in the repeat runs, not every such curve was filed as active; the % refers to the signal ratio)
Glucocorticoid receptor (Homo sapiens), sequence (P04150 whole entry, looked up): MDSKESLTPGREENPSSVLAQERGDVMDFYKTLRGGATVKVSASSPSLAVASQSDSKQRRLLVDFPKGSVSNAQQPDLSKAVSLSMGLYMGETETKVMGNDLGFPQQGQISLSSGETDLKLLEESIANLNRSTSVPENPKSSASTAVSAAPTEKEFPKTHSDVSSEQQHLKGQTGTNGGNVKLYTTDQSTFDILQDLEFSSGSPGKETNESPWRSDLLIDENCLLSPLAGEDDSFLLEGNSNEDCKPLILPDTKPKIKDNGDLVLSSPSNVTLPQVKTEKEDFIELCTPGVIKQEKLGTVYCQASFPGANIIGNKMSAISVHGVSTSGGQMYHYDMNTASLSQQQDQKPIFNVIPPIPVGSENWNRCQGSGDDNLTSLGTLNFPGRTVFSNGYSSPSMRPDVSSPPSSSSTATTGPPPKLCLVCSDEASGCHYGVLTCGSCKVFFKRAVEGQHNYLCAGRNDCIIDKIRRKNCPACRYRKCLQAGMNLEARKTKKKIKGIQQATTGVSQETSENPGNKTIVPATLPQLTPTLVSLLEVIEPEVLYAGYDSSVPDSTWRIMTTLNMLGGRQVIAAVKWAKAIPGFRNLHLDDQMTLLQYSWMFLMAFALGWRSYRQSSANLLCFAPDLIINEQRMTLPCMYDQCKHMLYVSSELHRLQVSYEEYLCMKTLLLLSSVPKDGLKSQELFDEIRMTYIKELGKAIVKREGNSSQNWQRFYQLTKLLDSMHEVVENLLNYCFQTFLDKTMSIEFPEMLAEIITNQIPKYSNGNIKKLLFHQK
In short: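 A HeLa cervical cancer line expressing GR and a glucocorticoid response element-driven beta-lactamase gene is treated with compounds for 18 h; LiveBLAzer B/G FRET substrate is then applied and fluorescence read.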

[9] = qHTS assay for identifying genotoxic compounds that show differential cytotoxicity against isogenic chicken DT40 cell lines with known DNA damage response pathways - wild type cell line (AID 743012); further: nearly all actives have a fitted effect of over 60% in size; further: potency means the concentration at half of the fitted maximal effect
In short: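 300 wt DT40 cells/well; cpd (DMSO) pintool-transferred after ~0.5 h at 37 C/5% CO2; 40 h incubation; CellTiter-Glo added, 30 min RT; luminescence read.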

[10] = qHTS assay to identify small molecule antagonists of the androgen receptor (AR) signaling pathway - cell viability counter screen (AID 743033; further: nearly all actives have a fitted effect of over 45% in size)
[11] = qHTS assay to identify small molecule antagonists of the androgen receptor (AR) signaling pathway using the MDA cell line - cell viability counter screen (AID 743041; further: nearly all actives have a fitted effect of over 45% in size)
In short: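 qHTS viability read-out; MDA-kb2 AR-luc; R1881-stimulated; 16 h exposure at 37C, 0% CO2; CellTiter-Fluor, 30 min; fluorescence intensity.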

[12] = qHTS assay to identify small molecule antagonists of the thyroid receptor (TR) signaling pathway (AID 743065); further: nearly all actives have a fitted effect of over 55% in size; further: potency means the concentration at half of the fitted maximal effect
In short: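 GH3.TRE-Luc rat pituitary cells carrying two TR response elements driving luciferase were plated for 4 h, given compound plus 1 nM T3 (final), and incubated 23.5 h at 37 C. ONE-Glo luminescence measured reporter inhibition; CellTiter-Fluor fluorescence tracked cytotoxicity.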

[13] = system: thyroid hormone receptor (rat, GH3 cells); test: qHTS assay to identify small molecule agonists of the thyroid receptor (TR) signaling pathway (AID 743066; calls by dose curve)
[14] = qHTS assay to identify small molecule antagonists of the estrogen receptor alpha (ER-alpha) signaling pathway using the BG1 cell line - cell viability counter screen (AID 743081);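 further: compound given together with 17beta-estradiol as the ER stimulus; series mostly up to about 70 µM; nearly all actives have a fitted effect of over 45% in size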
[15] = qHTS assay to identify small molecule antagonists of the thyroid receptor (TR) signaling pathway - cell viability counter screen (AID 743064); further: nearly all actives have a fitted effect of over 50% in size; further: potency means the concentration at half of the fitted maximal effect
In short: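 GH3.TRE-Luc rat pituitary cells carrying a TRE-luciferase reporter were treated with compound plus 1 nM T3 (final) for 23.5 h at 37 °C. Viability was then read in the same wells by CellTiter-Fluor fluorescence after a further 30 min.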

[16] = molecular target: Estrogen receptor (Homo sapiens) (UniProt P03372); test: qHTS assay to identify small molecule agonists of the estrogen receptor alpha (ER-alpha) signaling pathway (AID 743075; calls by dose curve;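 further: HEK293 GripTite cells with ER-alpha and UAS-driven beta-lactamase reporter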)
Estrogen receptor (Homo sapiens), sequence (P03372 whole entry, looked up): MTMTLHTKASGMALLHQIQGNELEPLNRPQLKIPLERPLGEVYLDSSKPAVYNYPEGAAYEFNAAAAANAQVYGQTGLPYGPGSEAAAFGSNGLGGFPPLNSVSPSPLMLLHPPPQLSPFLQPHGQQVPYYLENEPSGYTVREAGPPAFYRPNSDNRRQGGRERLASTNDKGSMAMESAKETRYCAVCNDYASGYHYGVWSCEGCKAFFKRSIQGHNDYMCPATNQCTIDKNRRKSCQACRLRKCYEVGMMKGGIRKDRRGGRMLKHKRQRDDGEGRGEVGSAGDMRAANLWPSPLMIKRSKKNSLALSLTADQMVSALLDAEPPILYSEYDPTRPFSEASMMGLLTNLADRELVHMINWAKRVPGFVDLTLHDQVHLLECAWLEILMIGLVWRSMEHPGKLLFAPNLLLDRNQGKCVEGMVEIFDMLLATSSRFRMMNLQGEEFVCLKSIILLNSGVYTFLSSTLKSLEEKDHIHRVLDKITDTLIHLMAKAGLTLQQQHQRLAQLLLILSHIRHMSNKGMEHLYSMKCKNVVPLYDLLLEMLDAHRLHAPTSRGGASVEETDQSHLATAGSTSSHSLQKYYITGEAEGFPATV

[17] = molecular target: Estrogen receptor (Homo sapiens) (UniProt P03372); test: qHTS assay to identify small molecule agonists of the estrogen receptor alpha (ER-alpha) signaling pathway using the BG1 cell line (AID 743079); further: nearly all actives have a fitted effect of over 20% in size; further: potency means the concentration at half of the fitted maximal effect
[18] = qHTS assay to identify small molecule antagonists of the estrogen receptor alpha (ER-alpha) signaling pathway using the BG1 cell line (AID 743080; calls by dose curve;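 further: BG1 cells stimulated with 17beta-estradiol alongside compound; series mostly up to about 70 µM; nearly all actives have a fitted effect of over 25% in size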)
In short: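 Luminescence from a 4×ERE-luciferase reporter in BG1-Luc-4E2 cells served as read-out. Cells, pre-cultured 5 days in stripped-serum phenol-red-free medium, were exposed to compound with 17beta-estradiol co-stimulation for 21.5 h at 37 C.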

[19] = molecular target: Acetylcholinesterase (Homo sapiens) (UniProt P22303); test: Acetylcholinesterase (AChE) small molecule antagonists: enzyme-based qHTS assay (AID 1347397; calls by dose curve; further: nearly all actives have a fitted effect of over 55% in size); settings: Potency: AChE enzyme activity inhibition; outcome: AChE enzyme activity inhibition
Acetylcholinesterase (Homo sapiens), sequence (P22303 whole entry, looked up): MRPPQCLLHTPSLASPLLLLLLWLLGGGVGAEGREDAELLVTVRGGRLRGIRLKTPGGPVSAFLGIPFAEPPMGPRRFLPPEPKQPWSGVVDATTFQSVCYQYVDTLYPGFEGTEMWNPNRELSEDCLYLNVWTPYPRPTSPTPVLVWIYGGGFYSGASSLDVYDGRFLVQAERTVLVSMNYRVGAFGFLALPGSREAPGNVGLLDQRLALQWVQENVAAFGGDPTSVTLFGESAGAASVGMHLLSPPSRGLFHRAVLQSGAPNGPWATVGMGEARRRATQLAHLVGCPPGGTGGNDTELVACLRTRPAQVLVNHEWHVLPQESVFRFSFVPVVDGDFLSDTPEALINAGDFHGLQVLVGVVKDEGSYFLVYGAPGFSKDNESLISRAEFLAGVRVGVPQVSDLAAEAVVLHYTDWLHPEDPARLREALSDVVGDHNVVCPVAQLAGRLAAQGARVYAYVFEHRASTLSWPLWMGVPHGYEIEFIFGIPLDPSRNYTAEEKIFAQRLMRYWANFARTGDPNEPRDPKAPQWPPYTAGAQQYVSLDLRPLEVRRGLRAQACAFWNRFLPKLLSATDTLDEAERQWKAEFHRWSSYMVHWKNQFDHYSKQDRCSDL
In short: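 Tox21 library chemicals are tested in qHTS format against recombinant human AChE. The enzyme, dispensed at 50 mU/mL, sits with compound for 30 min at room temperature. A DTNB–acetylthiocholine cocktail follows, and colour is read after 10 min.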

[20] = molecular target: Acetylcholinesterase (Homo sapiens) (UniProt P22303); test: Acetylcholinesterase (AChE) small molecule antagonists: fluorescence cell-based qHTS assay (AID 1347398; calls by dose curve; further: nearly all actives have a fitted effect of over 50% in size); settings: Potency: AChE activity; outcome: AChE activity
In short: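 Cellular AChE inhibition: SH-SY5Y cells treated with test chemical for 30 min at 37 C, then acetylthiocholine hydrolysis followed over 40 min at room temperature via thiocholine-reactive Thiolite Green fluorescence (490/520 nm).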

Measured: Potency

C[C@@H]1[C@@H]2Cc3ccc(O)cc3[C@@]1(C)CCN2CC1CC1
not listed: [15] | [16] | [17] | [18] | [19] | [20]
inactive: all other assays above

CNC(C)CC1CCCCC1 (stereo not given)
not listed: [2] | [5] | [7] | [9] | [10] | [14] | [19] | [20]
inactive: all other assays above

c1ccc2c(c1)Sc1ccccc1N2C[C@@H]1CN2CCC1CC2
inactive: [1] | [2] | [3] | [4] | [5] | [6] | [7] | [8] | [11] | [14]

COc1cc([C@@H]2c3cc4c(cc3[C@@H](O)[C@H]3COC(=O)[C@H]23)OCO4)cc(OC)c1O
inactive: [3] | [4] | [5] | [6] | [7] | [8] | [17]
active: [1] 0.168 µM | [2] 2.11 µM | [9] 0.237 µM | [15] 10.6 µM | [12] 0.266 µM

C[C@@H](N)C(=O)c1ccccc1
not listed: [1] | [7] | [10] | [19] | [20]
inactive: all other assays above

CCC1(c2ccccc2)C(=O)NC(=O)N(C)C1=O (stereo not given)
not listed: [2] | [5] | [6] | [16] | [17] | [18] | [19] | [20]
inactive: all other assays above

CCc1cc(OC)c(C[C@@H](C)N)cc1OC
inactive: [1] | [4] | [5] | [6] | [7] | [8] | [10] | [13]
active: [9] 56.7 µM | [12] 56.7 µM

CN[C@]1(c2ccccc2Cl)CCCCC1=O
not listed: [12] | [19] | [20]
inactive: all other assays above

O=C(NC(=O)c1c(F)cccc1F)Nc1ccc(Cl)c(Oc2ncc(C(F)(F)F)cc2Cl)c1
active: [2] 2.98 µM
not listed: [1] | [8] | [9] | [10] | [15] | [19] | [20]
inactive: all other assays above

CC(C)=CCN1CC[C@]2(C)c3cc(O)ccc3C[C@H]1[C@H]2C
active: [9] 24.3 µM | [17] 30.6 µM
not listed: [5] | [8] | [11] | [12] | [19] | [20]
inactive: all other assays above

CC(C)[C@@]1(NC(=O)[C@@H]2C[C@@H]3c4cccc5[nH]cc(c45)C[C@H]3N(C)C2)O[C@@]2(O)[C@@H]3CCCN3C(=O)[C@H](Cc3ccccc3)N2C1=O
active: [2] 0.841 µM | [9] 29.8 µM | [12] 23.7 µM and 26.6 µM
not listed: [6] | [8] | [10] | [15] | [19] | [20]
inactive: all other assays above

CNC(=O)Oc1ccc2c(c1)[C@]1(C)CCN(C)[C@@H]1N2C
inactive: [1]

Cc1c(N)cccc1N
inactive: [19] | [20]

COc1ccc(C)cc1N
inactive: [1] | [19] | [20]

CN1[C@@H]2CC[C@H]1CC(OC1c3ccccc3CCc3ccccc31)C2 (stereo not given in full)
active: [15] 2.85 µM | [12] 5.07 µM
not listed: [1] | [2] | [9] | [19] | [20]
inactive: all other assays above

Brc1ccc(Oc2ccc(Br)cc2)cc1
inactive: [1] | [19] | [20]

Cc1ccc(C)cc1
inactive: [1] | [19] | [20]

COc1cc([C@@H]2c3cc4c(cc3[C@H](O)[C@H]3COC(=O)[C@H]23)OCO4)cc(OC)c1OC
inactive: [1] | [19] | [20]

CCOC(=O)C1(c2ccccc2)CCCN(C)CC1 (stereo not given)
not listed: [1] | [12] | [19] | [20]
inactive: all other assays above

C=CCOc1c(Br)cc(C(C)(C)c2cc(Br)c(OCC=C)c(Br)c2)cc1Br
inactive: [1] | [19] | [20]

O=C(Cl)c1cccc(C(=O)Cl)c1
inactive: [1] | [19] | [20]
